37 molecules from PubChem BioAssay AID488789 (Broad Institute, 2010) can be followed below.

Structures are written as SMILES. Results with a measured potency or affinity are listed apart. Records with an inconclusive call do not appear. Activity calls are given as the source filed them.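 The calls were made as follows: active = samples whose fitted half-maximal inhibition concentration is no more than ten times the top valid dose tested; inconclusive = flat response between -70 and -30, or invalid curve fit; inactive = flat within 30 of zero, potency above limit, or signal rising.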

This experiment concerns the target Trypsin (Sus scrofa) (UniProt P00761). Kind of experiment: trypsin protease activity blockade – biochemical, quenched peptide fluorescence, cherry-pick, selectivity assay for Rce1 protease inhibitor project, dose response (AID 488789).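 Also: more negative means stronger trypsin inhibition.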 As to conditions: porcine trypsin, quenched peptide cleavage fluorescence; series mostly up to 10 µM.

Sequence of Trypsin (Sus scrofa) (P00761 whole entry, looked up): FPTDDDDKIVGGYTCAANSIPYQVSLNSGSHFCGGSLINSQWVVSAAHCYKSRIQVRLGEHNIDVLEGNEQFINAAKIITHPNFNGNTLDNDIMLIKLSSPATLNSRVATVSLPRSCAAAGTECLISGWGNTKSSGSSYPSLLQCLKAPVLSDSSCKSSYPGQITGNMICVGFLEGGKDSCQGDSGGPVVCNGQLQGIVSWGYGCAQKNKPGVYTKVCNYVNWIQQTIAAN

In the case of `O=C(CCNC(=O)N1CC(=O)Nc2ccccc21)NCCc1cccc(F)c1`, the call was inactive.

On to `CC(C)c1c(C(=O)N/N=C/c2cccc3ccccc23)nnn1-c1nonc1N`, for which the molecule was classed as inactive.

With `CCOc1ccc(NC(=O)CCSc2ccc(C)cc2)cc1`, the molecule was called inactive.

For the molecule `COc1ccc(C)cc1NC(=O)CN1C(=O)COc2ccc(S(=O)(=O)N3CCOCC3)cc21`, the molecule was classed as inactive.

For the molecule `CCOc1ccc(-c2nc(CCl)cs2)cc1OC`, the result was inactive.

For the molecule `CCCCCCCCCC[N+](C)(C)CC/C=C1/c2ccccc2Sc2ccc(Cl)cc21`, the call was inactive.

For the molecule `O=C(Nc1ccccc1N1CCOCC1)C1CCN(S(=O)(=O)c2ccc(F)cc2)CC1`, the molecule was classed as inactive.

As for `CCN(CC)CCNC(=O)CSc1c2c(nc3cc(Cl)ccc13)CCCC2`, the molecule was classed as inactive.

Regarding `Cn1c(CN2CCOCC2)c(C#N)c2ccccc21`, the outcome was inactive.

In the case of `O=C(/C=C/c1cn(-c2ccccc2)nc1-c1cccs1)NCCN1CCOCC1`, the outcome was inactive.

With `CCOC(=O)c1cc2c(=O)[nH]ccc2nc1C`, the result was inactive.

As for `CCOc1ccc(-c2c(C(=O)N/N=C/c3cccs3)nnn2-c2nonc2N)cc1`, the molecule was classed as inactive.

Take `COC(=O)C1CCCN1S(=O)(=O)c1ccc2ccccc2c1` (configuration not stated): the call was inactive.

Regarding `O=C(Nc1cccc2ccccc12)c1ccc(OC(=S)N2CCOCC2)cc1`, the molecule was classed as inactive.

Turning to `Cc1ccsc1/C=N/NC(=O)c1nnn(-c2nonc2N)c1C(C)C`, the outcome was inactive.

Take `COc1ccccc1NC(=O)Cc1nnc(SCC(=O)Nc2nccs2)n1C`: the outcome was inactive.

With `Cc1nc(N2CCOCC2)c2c(C)c(C(=O)Nc3ccccc3C(F)(F)F)sc2n1`, the outcome was inactive.

Take `CC(C)CC(=O)Nc1ccc2oc(-c3cccnc3)nc2c1`: the result was inactive.

Turning to `COc1ccc(C2c3c(ncn(CCN4CCOCC4)c3=N)Oc3ccc4ccccc4c32)cc1` (configuration not stated), the result was inactive.

Turning to `CCO[C@@H]1OC(C(=O)N2CCN(Cc3ccccc3)CC2)=C[C@H](c2ccccc2)[C@H]1CCCO`, the call was inactive.

Turning to `O=C(C1CCC(=O)N(C2CC2)C1)N1CCN(c2ccccc2Cl)CC1` (configuration not stated), the molecule was called inactive.

Regarding `O=C(CN(C1CCCCC1)C1CCCCC1)N1CCc2ccccc2C1`, the call was inactive.

For `O=C1NC2(C=Cc3c(ccc4ccccc34)O2)Oc2ccccc21` (configuration not stated), the molecule was classed as inactive.

As to `CS(=O)(=O)c1ccc(C(=O)OCC(=O)N(CCc2ccccc2)Cc2ccccc2)cc1`, the call was inactive.

`Nc1nc2c(ncn2COC(CO)CO)c(=O)[nH]1`: the result was inactive.

Take `O=C(O)CCCC[C@@H]1SC[C@@H]2NC(=O)N[C@@H]21`: the call was inactive.

As for `Cc1ccc(C2(COC(=O)C(C)C)CO2)c(OC(=O)C(C)C)c1` (configuration not stated), the result was inactive.

On to `Cc1cc(C)n(Cc2ccc(NC(=O)c3ccc(COc4ccccc4Br)cc3)cc2)n1`, for which the outcome was inactive.

In the case of `CC(NC(=O)/C(C#N)=C/c1ccc(Cl)c([N+](=O)[O-])c1)c1ccccc1` (configuration not stated), the molecule was classed as inactive.

`O=C(O)CCc1nc2cc(C(F)(F)F)ccc2n(Cc2ccccc2)c1=O`: the result was inactive.

As for `C=C(C)CSc1nc2sc3c(c2c(=O)n1-c1ccc(OC)cc1)CCN(C)C3`, the molecule was called inactive.

Turning to `CCCN(CCC)CCNC(=O)c1cc2c(-c3ccccc3F)nn(C)c2s1`, the molecule was called inactive.

On to `Cc1ccc(S(=O)(=O)CC(=O)N2CCN(c3ccccc3F)CC2)cc1`, for which the result was inactive.

For the molecule `CCC(=O)Nc1cccc(NC(=S)NC(=O)c2cccs2)c1`, the result was inactive.

Take `CCOc1cccc(-c2c(C(=O)N/N=C/c3c(F)cccc3Cl)nnn2-c2nonc2N)c1`: the result was inactive.

For `O=C(N/N=C/c1cn(Cc2ccccc2)c2ccccc12)c1cc(O)cc(O)c1`, the call was inactive.

On to `O=C(CCCn1c(=O)[nH]c2ccc(Br)cc2c1=O)NCc1ccc(Cl)cc1`, for which the molecule was classed as inactive.
